Experimental data reported in PubChem BioAssay (EPA / NIEHS).
Inconclusive results are not listed. Activity calls are given as the source filed them. Rule for the calls: active = hit-call score of the fitted dose curve at least 0.9, where 1 is the maximum; inconclusive = response in the unintended direction; inactive = score below 0.9.

What follows are compounds tested against Bile acid receptor (Homo sapiens) (UniProt Q96RI1) (assay: ATG_FXR_TRANS: Attagene TRANS-FACTORIAL HepG2 Assay for Farnesoid X Receptor (FXR) (AID 2282979;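 note: hits raise reporter mRNA above DMSO so AC50 marks FXR activation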)). Settings: HepG2 Attagene TRANS FXR-GAL4 reporter transcription.
Method: ATG_TRANS is a cell-based, multiplexed-readout assay that uses HepG2, a human liver cell line, with measurements taken at 24 hours after chemical dosing in a 24-well plate.ATG_FXR_TRANS is one of 30 assay component(s) measured or calculated from the ATG_TRANS assay. It is designed to make measurements of mRNA induction, a form of inducible reporter, as detected with fluorescence intensity signals by Reverse transcription polymerase chain reaction (RT-PCR) and Capillary electrophoresis technology.Data from the assay component ATG_FXR_TRANS was analyzed into 1 assay endpoint. This assay endpoint, ATG_FXR_TRANS, was analyzed in the positive analysis fitting direction relative to DMSO as the negative control and baseline of activity. Using a type of inducible reporter, measures of mRNA for gain-of-signal activity can be used to understand the reporter gene at the transcription factor-level as they relate to the gene NR1H4. Furthermore, this assay endpoint can be referred to as a primary readout, because this assay has produced multiple assay endpoints where this one serves a reporter gene function. To generalize the intended target to other relatable targets, this assay endpoint is annotated to the nuclear receptor intended target family, where the subfamily is non-steroidal.
Human liver HepG2 cells are transiently transfected with multiple reporter transcription units (MRTUs) in 6-well plates using FuGene 6 reagent (Roche; 3 ml FuGene/1 mg DNA). The MRTU constructs are regulated by a cis-regulating element (promoter). […] A major difference between the CIS and TRANS system is that in CIS activities of endogenous TFs are measured, whereas the TRANS assay evaluates changes in activities of exogenous, chimeric NR-Gal4 proteins. […] At the end of 24 hour incubation, total RNA was isolated using TriZol reagent (Invitrogen). The isolated RNA is then reverse-transcribed using oligo(dT) primer and Mo-MLV reverse transcriptase (Invitrogen) with DNAse I (Ambion) treatment for 30 min. The one-tenth of the produced cDNA was amplified by PCR using Taq DNA polymerase (Invitrogen) and two reporter sequence-specific primers. The PCR products were fluorescently labeled by primer extension with 6-arboxyfluorescein (6-FAM) 5'-labeled reporter sequence-specific primer (2 min at 95 C, 20 s at 68 C and 10 min at 72 C) and these products were digested with 5U of HpaI (New England Biolabs) for 2h at 37 C. The fragments were purified using Qiaquick PCR columns (Qiagen), analyzed on an ABI 3130xL genetic analyzer (Applied Biosystems) with peak positions identified by using a set of X-rhodamine (ROX)-labeled MapMarker1000 molecular weight standards (BioVentures). The raw capillary electrophoresis data was processed using Attagraph software (Attagene).

Bile acid receptor (Homo sapiens), sequence (Q96RI1 whole entry, looked up, the tested form may be a part): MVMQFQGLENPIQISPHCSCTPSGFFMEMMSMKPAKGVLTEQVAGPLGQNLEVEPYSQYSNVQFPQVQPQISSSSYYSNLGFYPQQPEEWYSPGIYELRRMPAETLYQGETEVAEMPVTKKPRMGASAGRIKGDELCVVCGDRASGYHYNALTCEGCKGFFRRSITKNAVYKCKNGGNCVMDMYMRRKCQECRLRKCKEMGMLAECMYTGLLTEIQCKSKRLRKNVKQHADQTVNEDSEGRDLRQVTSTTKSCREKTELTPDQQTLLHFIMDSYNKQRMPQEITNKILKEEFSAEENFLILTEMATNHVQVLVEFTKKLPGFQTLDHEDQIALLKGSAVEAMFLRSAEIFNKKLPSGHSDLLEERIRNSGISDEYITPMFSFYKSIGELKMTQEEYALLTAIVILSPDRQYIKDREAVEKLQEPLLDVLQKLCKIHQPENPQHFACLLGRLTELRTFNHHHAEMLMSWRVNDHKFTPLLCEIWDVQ

| SMILES | outcome | AC50 |
| --- | --- | --- |
| OCCCC(F)(F)C(F)(F)C(F)(F)C(F)(F)C(F)(F)C(F)(F)C(F)(F)F | inactive |  |
| O=C(O)C(F)(OC(F)(F)C(F)(OC(F)(F)C(F)(F)C(F)(F)F)C(F)(F)F)C(F)(F)F (stereo not given) | inactive |  |
| c1ccc(B(c2ccccc2)c2ccccc2)cc1 | inactive |  |
| CCO[Si](CCC(F)(F)C(F)(F)C(F)(F)C(F)(F)C(F)(F)C(F)(F)F)(OCC)OCC | inactive |  |
| c1ccc(-c2ccccc2-c2ccccc2)cc1 | inactive |  |
| FC(F)(F)C(F)(F)C(F)(F)C(F)(F)C(F)(F)C(F)(F)CC1CO1 (stereo not given) | inactive |  |
| FC(F)(F)C(F)(F)C(F)(F)N(C(F)(F)C(F)(F)C(F)(F)F)C(F)(F)C(F)(F)C(F)(F)F | inactive |  |
| FC(F)(F)C(F)(F)C(F)(F)C(F)(F)C(F)(F)CCI | inactive |  |
| C=C(C)C(=O)OCCC(F)(F)C(F)(F)C(F)(F)C(F)(F)C(F)(C(F)(F)F)C(F)(F)F | inactive |  |
| CC(Cc1ccc(O)c(O)c1)C(C)Cc1ccc(O)c(O)c1 (stereo not given) | inactive |  |
| O=C(O)C(F)(F)C(F)(F)C(F)(F)C(F)(F)F | inactive |  |
| OCCCC(F)(F)C(F)(F)C(F)(F)F | inactive |  |
| CC(C)=CCCC(C)CCOC(=O)C(C)C (stereo not given) | inactive |  |
| O[Si](c1ccccc1)(c1ccccc1)c1ccccc1 |  | 85.2 µM (active) |
| FC1CC(F)(F)C(F)(F)C1(F)F (stereo not given) | inactive |  |
| C=CC(F)(F)C(F)(F)C(F)(F)C(F)(F)C(F)(F)C(F)(F)C(F)(F)C(F)(F)F | inactive |  |
| FC(F)(F)C(F)(F)CNCC(F)(F)C(F)(F)F | inactive |  |
| CCc1c(Br)c(Br)c(Br)c(Br)c1Br | inactive |  |
| CCCCC(CC)COP(=O)(O)OCC(CC)CCCC (stereo not given) | inactive |  |
| FC(F)(Br)C(F)(F)C(F)(F)C(F)(F)C(F)(F)C(F)(F)Br | inactive |  |

| SMILES | outcome | AC50 |
| --- | --- | --- |
| CC(C)(C)c1ccc(OC2CCCCC2O)cc1 (stereo not given) | inactive |  |
| O=S(=O)(OCCOC(F)(F)F)C(F)(F)F | inactive |  |
| CCN(Cc1cccc(S(=O)(=O)O)c1)c1ccc(C(=C2C=CC(=[N+](CC)Cc3cccc(S(=O)(=O)O)c3)C=C2)c2ccc(O)cc2S(=O)(=O)[O-])cc1 | inactive |  |
| COC(=O)C1CCC(C(=O)OC)CC1 (stereo not given) | inactive |  |
| FC(F)(F)C(F)(F)C(F)(F)C(F)(F)C(F)(F)C(F)(F)C(F)(F)C(F)(F)CCS | inactive |  |
| O=C(O)C=C(C(F)(F)F)C(F)(F)F | inactive |  |
| FC(F)(F)C(F)(F)C(F)(F)CI | inactive |  |
| O=C(O)C(F)(F)C(F)(F)C(F)(F)C(F)(F)C(F)(F)C(F)(F)C(F)(F)C(F)(F)C(F)(F)C(F)F | inactive |  |
| CCCCCCCOC(=O)c1ccccc1C(=O)OCCCCCCC | inactive |  |
| [Co] | inactive |  |
| O=C(O)C(F)(F)C(F)(F)C(F)F | inactive |  |
| CCCCNc1ccccc1 | inactive |  |
| Nc1ccc([N+](=O)[O-])cc1O | inactive |  |
| C#C[C@]1(O)CC[C@H]2[C@@H]3CCc4cc(OC)ccc4[C@H]3CC[C@@]21C | inactive |  |
| Oc1ccc(Nc2ccccc2)cc1 | inactive |  |
| CCC(=O)OCCc1ccccc1 | inactive |  |
| FC(F)(F)C(F)(F)C(F)(F)C(F)(F)C(F)(F)C(F)(F)C(F)(F)Br | inactive |  |
| OCC(F)(F)C(F)(F)C(F)(F)C(F)F | inactive |  |
| CC(CCl)OP(=O)(OC(C)CCl)OC(C)CCl (stereo not given) | inactive |  |
| FC(F)(F)C(F)(F)C(F)(F)C(F)(F)C(F)(F)C(F)(F)CCS | inactive |  |
